# Bioassay records from PubChem.
# ALOX12 inh – blocks human arachidonate 12S-lipoxygenase; purified 12hLO, xylenol orange hydroperoxide absorbance; P18054; Potency, µM (doses to about 108 µM), for inactives: at the top dose activity change, negative = inhibition, actives largely listed as inhibitors; 1.1% of 580,000 active; also: potency is read from the fitted curve at half-maximal effect
# Target sequence (P18054 whole entry, looked up): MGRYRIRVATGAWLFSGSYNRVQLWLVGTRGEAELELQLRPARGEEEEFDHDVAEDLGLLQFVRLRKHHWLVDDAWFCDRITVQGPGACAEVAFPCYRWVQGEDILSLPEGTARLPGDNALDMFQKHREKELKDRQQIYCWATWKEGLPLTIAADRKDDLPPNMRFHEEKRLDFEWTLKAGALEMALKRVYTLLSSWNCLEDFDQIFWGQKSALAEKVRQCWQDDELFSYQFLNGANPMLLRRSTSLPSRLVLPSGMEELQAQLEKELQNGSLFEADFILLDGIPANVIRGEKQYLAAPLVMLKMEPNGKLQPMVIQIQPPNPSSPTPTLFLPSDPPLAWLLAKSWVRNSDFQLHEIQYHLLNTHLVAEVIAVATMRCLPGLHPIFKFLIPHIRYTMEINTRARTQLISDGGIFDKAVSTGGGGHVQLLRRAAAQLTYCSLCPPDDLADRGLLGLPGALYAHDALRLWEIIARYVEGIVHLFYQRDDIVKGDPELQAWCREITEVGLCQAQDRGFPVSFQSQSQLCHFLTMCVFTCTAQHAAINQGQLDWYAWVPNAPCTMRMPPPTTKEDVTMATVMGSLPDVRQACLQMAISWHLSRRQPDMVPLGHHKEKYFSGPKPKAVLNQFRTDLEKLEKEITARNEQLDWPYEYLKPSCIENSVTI
#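 Hydroperoxide product was detected by ferrous iron/xylenol orange as the 573 to 405 nm absorbance ratio. Arachidonic acid at 40 uM (final) was turned over for 30 min at room temperature by 150 nM human 12hLO, pH 7.0 Hepes buffer, after 15 min compound preincubation.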
# HT1080 IDH1KD tx – HT-1080 IDH1 knockdown cell toxicity (counter line). HT-1080 IDH1 knockdown viability, ATP luminescence, 48 h. Potency, µM (series often up to 46.1 µM), for inactives: at the top dose activity, negative = toxicity, hits mostly cytotoxic. 2% of 360,000 active;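 also: potency is read from the fitted curve at half-maximal effect; 0% = DMSO wells and -100% = cell-free medium wells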
#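 Luminescent ATP read-out (CellTiter-Glo, 10 min at room temperature) after 48 h compound exposure at 37 °C gave viability of IDH1-knockdown HT-1080 cells. Activity was normalised to DMSO and cell-free wells, then fitted as concentration-response curves.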
# TDP1 cell noCPT – qHTS for Inhibitors of human tyrosyl-DNA phosphodiesterase 1 (TDP1): qHTS in cells in absence of CPT | 15% of 420,000 active | Potency, µM (titrated, usually from 46.2 µM), for inactives: top-dose activity change, negative = growth inhibition, actives largely listed as inhibitors | DT40 Tdp1-/- hTDP1 cells, no CPT, ATP luminescence, 48 h | AID 686978, 2013; also: potency is read from the fitted curve at half-maximal effect; nearly all actives have a fitted effect of over 55% in size
#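 Cells were dispensed at 400 per well, compounds added by pin tool, plates incubated ≥48 hr at 37 °C, then CellTiter-Glo added for 30 min at room temperature before luminescence reading. Line: DT40 Tdp1-/- complemented with hTDP1; camptothecin omitted.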
# HT1080NT lethal – kills 2HG-producing HT-1080-NT fibrosarcoma cells | HT-1080-NT fibrosarcoma viability, CellTiter-Glo ATP luminescence, 48 h | Potency, µM (top dose mostly 46.1 µM), inactives show at the top dose activity, negative = less viability, usual class: cytotoxic | 1.6% of 360,000 active | AID 686970;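 also: NT is the 2HG producing partner of a matched IDH1 knockdown line; potency is read from the fitted curve at half-maximal effect; 0% = DMSO-treated cells and -100% = media-only wells without cells; nearly all actives have a fitted effect of over 55% in size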
#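 Fibrosarcoma NT cells, 750 per well in 5% FBS RPMI, were exposed to compound for 48 hours. Viability: CellTiter-Glo luminescence.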
# IL1B secr inh – blocks inflammasome-driven IL-1 beta release. activity change, % at 57.5 µM. THP-1 LPS/ATP IL-1B secretion, AlphaLISA, 16 h; stronger effect = lower value. 4.7% of 360,000 active. AID 743279; in the data active = activity change below about -50%; inconclusive = mostly about -30% to -49%
#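 Secreted IL-1B measured by AlphaLISA bead assay after 16 h compound exposure of THP-1 cells; compounds (final up to 57.5 uM) added 1 h before LPS (250 ng/mL) and ATP (1.25 mM) stimulation; lower signal means less secretion.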
# TDP1 cell CPT – DT40-hTDP1 cell growth loss with CPT; chicken DT40 Tdp1-/-;hTDP1 cells + 20 nM CPT, ATP luminescence, 48 h; Potency, µM (titrated, usually from 46.2 µM), for inactives: at the top dose activity change, negative = growth inhibition, most hits filed as inhibitors; 12% of 420,000 active; also: potency is read from the fitted curve at half-maximal effect; nearly all actives have a fitted effect of over 55% in size
#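 Chicken DT40 Tdp1-/- cells complemented with human TDP1, 400 cells/well, exposed to compounds plus 20 nM camptothecin for at least 48 h at 37 C; viability read as ATP content by CellTiter-Glo luminescence.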
# Numbers without * were called inactive; ? = inconclusive; nt = no result given; [ ] = dose if it differs, or a comment. The sample as a whole holds a higher share of hits than the screen did. Unless noted, calls follow the shape of the dose curve; as a rule, active = well fitted curve in the direction sought with a large enough effect; inconclusive = small, poorly fitted or top-dose-only effect, or another doubt; inactive = no such curve, though single readings can be large; an effect the other way counts as inactive or inconclusive. Unless noted, % is scaled to controls: 0 for no effect and ±100 for the full control effect.
SMILES,ALOX12 inh,HT1080 IDH1KD tx,TDP1 cell noCPT,HT1080NT lethal,IL1B secr inh,TDP1 cell CPT
Cc1ccc(-n2nnnc2SCC(=O)Nc2cccc(NC(=O)c3ccco3)c2)cc1C,26%,-26%,16µM*,-15%,146,?
c1cncc(CNc2ncnc3ccc(-c4ccoc4)cc23)c1,-1%,nt,?,nt,nt,10µM*
CCc1ccc(/C=C2\SC(=S)N(CCCC(=O)N(CCO)c3ccccc3)C2=O)cc1,-20%,?,16µM*,?,-70*,?
Cc1ccc2[nH]c(C)c(CCN(Cc3ccncc3)C(=S)NC(C)(C)C)c2c1,4%,nt,nt,nt,nt,nt
CCOC(=O)C1=CC[C@@H](c2ccccc2C(F)(F)F)N(S(=O)(=O)c2ccc(C)cc2)[C@H]1c1ccc(C#N)cc1,-21%,6%,13µM*,23%,-8,15µM*
COc1cccc(CNC(=O)Cn2ccc3cc(S(=O)(=O)N4CCC(C)CC4)ccc32)c1,-28%,1%,?,0%,-16,?
COc1ccc(CNC(=O)c2c(O)nc3cc(C)ccn3c2=O)cc1,-18%,nt,-16%,nt,nt,5%
CCOc1ccc(NC(=O)c2cn(-c3ccc(OCC)cc3)c(=O)c3cc(OC)c(OC)cc23)cc1,0%,8%,-3%,9%,-28,-9%
COc1ccc(NC(=O)c2nn(C)c3c2CCc2sccc2-3)cc1OC,-6%,nt,nt,nt,nt,nt
CN1/C(=C\C(=O)Nc2cccc(Cl)c2)C(C)(C)c2ccccc21,-26%,?,23µM*,?,-72*,?
O=C(NC(Cc1ccccc1)c1ccccc1)C1CCCO1 (stereo unspecified),-27%,nt,nt,nt,nt,nt
Cc1ccc(NC(=S)c2nc3ccccc3[nH]2)cc1,0%,-23%,10µM*,-10%,-6,13µM*
COc1cc(/C=N/O)ccc1OCc1ccc(Cl)cc1,-7%,nt,nt,nt,nt,nt
Cc1ccccc1NC(=O)CSC1=Nc2ccccc2C2CC=NN12 (stereo unspecified),42%,nt,nt,nt,nt,nt
COc1ccc(C2C(=O)N(C3CCCCCC3)CC(=O)N2Cc2ccccc2)cc1 (stereo unspecified),?,nt,26µM*,nt,nt,23µM*
Cc1ccc(CN2C(=O)CCC2C(=O)NCCN2CCN(c3cccc(Cl)c3)CC2)cc1 (stereo unspecified),5%,-15%,15µM*,-2%,?,?
CCCCCn1c(CN2CCN(Cc3ccccc3)CC2)nc2c1c(=O)n(C)c(=O)n2C,-1%,2%,15µM*,4%,0,15µM*
O=[N+]([O-])c1nn(-c2ccc3c(c2)OCCO3)n(O)c1=NCc1ccccc1Cl,3%,?,?,8%,-20,-28%
CN(C)S(=O)(=O)c1cccc(NC(=O)c2cc(-c3cccs3)nc3ccccc23)c1,-22%,7%,10µM*,7%,-3,?
CC(C)Cn1c(N)c(C(=O)COC(=O)c2cccnc2Cl)c(=O)n(C)c1=O,6%,9%,10µM*,7%,21,?
Cn1cc(C(C(=O)O)N2CCN(C(c3ccccc3)c3ccccc3)CC2)c2cc(C(=O)O)ccc21 (stereo unspecified),-7%,nt,nt,nt,nt,nt
O=C(NCc1ccc2c(c1)CCN2C(=O)c1ccncc1)c1cccc(Cl)c1,-13%,nt,?,nt,nt,21µM*
Clc1nssc1=Nc1nncs1,4.5µM*,-10%,7.3µM*,-1%,-73*,5.8µM*
N#CC(c1ccc(Cl)cc1)c1ccc2c(C(F)(F)F)cc(C(F)(F)F)nc2n1 (stereo unspecified),29%,15µM*,0.58µM*,10µM*,-105*,0.65µM*
Cc1ccc(N(CC(C)C)S(=O)(=O)c2nnc(NC(=O)c3cccs3)s2)cc1,-14%,nt,23µM*,nt,nt,?
SMILES,ALOX12 inh,HT1080 IDH1KD tx,TDP1 cell noCPT,HT1080NT lethal,IL1B secr inh,TDP1 cell CPT
Cc1ccc(-c2nnn(CC(=O)N(CC(=O)NC3CCCCC3)c3ccc(F)c(Cl)c3)n2)o1,262%,18µM*,21µM*,?,27,13µM*
Cc1ccc(S(=O)(=O)/N=C2\C=C(NS(=O)(=O)c3ccccc3)C(=O)c3ccccc32)c(C)c1,?,-7%,?,-14%,16,15µM*
O=C(c1ccco1)N1CCN(C(=O)N2CC3CC(C2)[C@H]2CCCC(=O)N2C3)CC1 (stereo partly specified),42%,nt,nt,nt,nt,nt
Cc1cccc2nc(CNC(=O)CN3Cc4ccccc4OC(c4ccccc4F)C3)cn12 (stereo unspecified),14%,nt,-26%,nt,nt,7%[9.04 µM]
Cn1c(=O)[nH]c(=O)c2c1nc(Br)n2CCC(=O)c1ccccc1,-9%,12%,16µM*,5%,13,?
Cn1c(=O)[nH]c(=O)c2c1nc(N1CCN(Cc3ccccc3F)CC1)n2CCCc1ccccc1,-3%,nt,nt,nt,nt,nt
OC(CN1CCOCC1)CN(c1ccccc1)c1ccccc1 (stereo unspecified),?,2%,12µM*,4%,18,?
Nc1ccc(/C=C/c2ccc3cccnc3c2)cc1,nt,nt,16µM*,nt,nt,?
O=c1cc(-c2ccc([N+](=O)[O-])cc2)c2cc3c(cc2[nH]1)OCCO3,-18%,-29%,10µM*,22%,?,?
COc1ccc(C)cc1S(=O)(=O)N(CC(=O)Nc1cccc([N+](=O)[O-])c1)c1ccc(C)c(C)c1,-8%,-2%,?,-2%,-3,16µM*
COc1ccccc1NS(=O)(=O)c1cccc(NC(=O)c2nc3nc(C)cc(C)n3n2)c1,0%,-2%,13µM*,-1%,-11,23µM*
O=C(NCc1ccccc1)c1cc(-c2ccccn2)nc2ccccc12,-2%,nt,nt,nt,nt,nt
COc1ccc(OC)c(NC(=O)NCCN2CCN(c3ccccc3)CC2)c1,0%,-2%,14%,-5%,-25,?
Cc1ccc(Cn2nnc3c(=O)[nH]c(C4CCN(C(=O)Cc5cccs5)CC4)nc32)cc1,-1%,?,-23%,-28%,0,?
Cc1cc(=O)[nH]c2c1cnn2Cc1ccccc1,-10%,-3%[9.24 µM],-7%,-5%,23,?
CC(C)c1ccc(/C=C/C(=O)Nc2nc3ccc([N+](=O)[O-])cc3s2)cc1,-13%,4%,-19%,0%,21,-1%
CC1CCc2onc(C(=O)NCc3ccco3)c2C1 (stereo unspecified),21%,13µM*,?,18µM*,3,?
